Compounds with a hit are over-represented: about 4.7% of the library has one in this group of screens.
NTMT1 inhibitor: inhibitors of human N-terminal methyltransferase NTMT1; NTMT1 MTase-Glo SAH luminescence, purified enzyme; Potency, µM (top dose mostly 114 µM), for the others: at the top dose activity change, negative = inhibition, actives largely listed as inhibitors; actives 2.5% (n = 59,000);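 also: potency is read from the fitted curve at half-maximal effect; plate controls were DMSO vehicle for no effect and no enzyme for full effect; nearly all actives have a fitted effect of over 65% in size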
HTT promoter inh: inhibitors of huntingtin promoter activity; HEK293 HTT promoter firefly luciferase reporter, 24 h; Potency, µM (top dose mostly 57.5 µM), inactives show top-dose activity change, negative = inhibition, actives largely listed as inhibitors; actives 0.93% (n = 48,000); AID 1508623; also: potency is read from the fitted curve at half-maximal effect; nearly all actives have a fitted effect of over 50% in size
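HEK293 cells carrying firefly luciferase reporters were seeded at 2,500 per well in Opti-MEM and cultured for 24 h. They were then treated with compounds at up to 57.5 uM final for 24 h at 37 degrees C before Dual-Glo luminescence readout.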
HTT-AS promoter: activators of huntingtin-antisense promoter activity; HEK293 HTT-AS promoter firefly luciferase reporter, 24 h; response scale: percent change from vehicle, -100% = no light; Potency, µM (doses to about 57.5 µM), for inactives: top-dose activity change, positive = activation, actives largely listed as activators; actives 0.24% (n = 48,000); AID 1508624; also: potency is read from the fitted curve at half-maximal effect; nearly all actives have a fitted effect of over 55% in size
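HEK293 luciferase promoter-reporter cells (2,500/well) plated 24 h, then compounds added at up to 57.5 uM final for 24 h at 37 °C. Firefly luminescence by Dual-Glo, normalized to vehicle (0%) and zero RLU (-100%).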
FH mod: Identification of activators of human fumarate hydratase by quantitative high-throughput screening. Fumarate hydratase, mitochondrial (Homo sapiens), P07954. FH coupled MDH/diaphorase resazurin fluorescence, 15 min. actives 0.22% (n = 54,000). Potency, µM (highest dose often 79.9 µM), without a hit: at the highest dose activity change, negative = inhibition, usual class: inhibitors. AID 1347055, 2019; also: potency is read from the fitted curve at half-maximal effect; % is scaled to controls: 0 for no effect and ±100 for the full control effect; the screen sought activators but most active calls are inhibition curves; nearly all actives have a fitted effect of over 45% in size
GPR32 ag: agonists of human resolvin D1 receptor DRV1 (GPR32); CHO-K1 GPR32 beta-arrestin PathHunter luminescence, 90 min; zero percent set by DMSO-only wells; activation, % at 76.9 µM; actives 2.5% (n = 48,000);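 active = activation of at least 60% and not above a set upper limit, about 1 call in 100 departs from these limits; inconclusive = activation of 40% to 60%, or above that upper limit; inactive = activation under 40%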; also: 0% is about no effect
Target sequence (O75388 whole entry, looked up): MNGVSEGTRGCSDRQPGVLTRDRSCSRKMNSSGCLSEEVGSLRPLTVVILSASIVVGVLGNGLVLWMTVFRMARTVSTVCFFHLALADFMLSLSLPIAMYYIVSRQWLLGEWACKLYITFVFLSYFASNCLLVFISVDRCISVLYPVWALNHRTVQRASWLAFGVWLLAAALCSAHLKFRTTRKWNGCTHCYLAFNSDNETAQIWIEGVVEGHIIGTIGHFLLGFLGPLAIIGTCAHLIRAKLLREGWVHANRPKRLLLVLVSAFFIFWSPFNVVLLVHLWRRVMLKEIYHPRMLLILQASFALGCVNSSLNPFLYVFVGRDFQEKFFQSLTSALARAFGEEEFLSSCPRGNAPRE
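Cells are plated overnight, treated with compounds in DMSO for 90 minutes at 37 °C, and developed with PathHunter detection reagent for 1 hour before luminescence is read; signal reflects beta-arrestin binding to GPR32 in engineered CHO-K1 cells.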
DYRK1A KinaseGlo: blocks recombinant human DYRK1A kinase activity | recombinant DYRK1A, Kinase-Glo ATP depletion luminescence | shares compounds with NTMT1 inhibitor | AID 2705 | Potency, µM (doses to about 76.9 µM), for inactives: at the highest dose activity change, negative = inhibition, most hits filed as inhibitors | actives 80% (n = 100)
CLK4 inh: CLK4 kinase inhibition, SAR round 2; recombinant Clk4, Kinase-Glo ATP luminescence, 4.5 h; Potency, µM (doses to about 76.9 µM), for the others: at the highest dose activity, negative = inhibition, usual class: inhibitors; AID 493204; actives 90% (n = 90); shares compounds with NTMT1 inhibitor
USP2 K63 confirm: confirmation of human USP2a inhibitors with K63 diubiquitin substrate; Potency, µM (series often up to 57.5 µM), inactives show at the top dose activity change, negative = inhibition, most hits filed as inhibitors; actives 80% (n = 30); shares compounds with NTMT1 inhibitor; USP2 cleavage of DiUb K63-3IQF, fluorescence kinetic; AID 652172
Casp6 counter: inhibits human caspase-6 in USP2a selectivity assay; shares compounds with NTMT1 inhibitor; Caspase 6 enzyme, Caspase-Glo 6 luminescence; activity change, negative = inhibition, % at 46.1 µM; 30 tested, under 10 active
Target sequence (P55212 whole entry, looked up): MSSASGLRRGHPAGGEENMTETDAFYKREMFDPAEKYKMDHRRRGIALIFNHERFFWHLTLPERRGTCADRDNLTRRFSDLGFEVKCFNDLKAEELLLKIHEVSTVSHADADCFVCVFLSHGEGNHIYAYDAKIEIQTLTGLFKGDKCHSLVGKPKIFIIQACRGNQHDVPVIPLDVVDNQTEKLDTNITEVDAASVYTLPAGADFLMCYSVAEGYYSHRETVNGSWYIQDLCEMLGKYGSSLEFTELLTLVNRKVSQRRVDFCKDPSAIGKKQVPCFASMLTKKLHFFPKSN
HSD17B4 inh: counter-screen for HPGD inhibitors: human HSD17B4 inhibition; shares compounds with NTMT1 inhibitor; purified HSD17B4, estradiol/NAD+, NADH fluorescence; Potency, µM (titrated, usually from 57.1 µM), for inactives: top-dose activity change, negative = inhibition, usual class: inhibitors; actives 10% (n = 230); AID 743187
ALDH1A1 counter: inhibits human ALDH1A1, off-target for HPGD inhibitors. shares compounds with NTMT1 inhibitor. recombinant ALDH1A1, NADH fluorescence, propionaldehyde/NAD+. Potency, µM (highest dose often 57.1 µM), inactives show at the top dose activity change, negative = inhibition, actives largely listed as inhibitors. actives 93% (n = 230). AID 743195
NNMT inh: human NNMT inhibition, NTMT1 counter-screen | NNMT MTase-Glo luminescence, SAH detection | AID 1645878 | shares compounds with NTMT1 inhibitor | Potency, µM (doses to about 57.1 µM), without a hit: at the top dose activity, negative = inhibition, most hits filed as inhibitors | actives 10% (n = 120)
Starred values were filed as active, the others as inactive; [ ] = another dose, or the depositor's remark. Unless noted, calls follow the shape of the dose curve; as a rule, active = well fitted curve in the direction sought with a large enough effect; inconclusive = small, poorly fitted or top-dose-only effect, or another doubt; inactive = no such curve, though single readings can be large; an effect the other way counts as inactive or inconclusive.

CC(=O)c1cccc(NC(=O)CN2C(=O)CC(c3ccc(C)cc3C)=Nc3ccccc32)c1 was read as NTMT1 inhibitor 6.2%, HTT promoter inh -11.2%, HTT-AS promoter -3.5%, FH mod 0.0% and GPR32 ag -10.6.
O=C(Nc1ccc(S(=O)(=O)Nc2nccs2)cc1)c1ccc2ccccc2c1 was read as NTMT1 inhibitor inconclusive, USP2 K63 confirm 3.85µM* and Casp6 counter -26.0.
For CN(C)CCCNc1ncnc2ccc(-c3ccc4c(c3)OCO4)cc12 the results were NTMT1 inhibitor inconclusive and CLK4 inh 1.04µM*.
Cc1ccc(NC(=O)N2CCN(c3nc(N)nc4sc(-c5cccnc5)nc34)CC2)cc1 was read as NTMT1 inhibitor -2.2%[57.5 µM], FH mod -18.1% and NNMT inh 15.3%.
Cc1cc(-c2nnc3n2CCCCC3)c(C)n1-c1cccc(C(F)(F)F)c1 was read as NTMT1 inhibitor 9.5%, HSD17B4 inh 9.6% and ALDH1A1 counter inconclusive.
Screening CC(=O)c1ccc(NC(=O)CCOc2ccccc2)cc1 returned NTMT1 inhibitor -2.6%, HTT promoter inh 46.5%, HTT-AS promoter inconclusive, FH mod -2.8% and GPR32 ag -11.0.
Cc1ccc(S(=O)(=O)Nc2cc(F)c(F)cc2C(=O)Nc2nc(-c3ccccc3)cs2)cc1 was read as NTMT1 inhibitor 7.0%.
`CC(c1ccco1)N(C)c1ncnc2ccc(-c3ccc4c(c3)OCO4)cc12` (centres undefined) gave DYRK1A KinaseGlo 0.26µM*.
Screening COc1ccc(OC)c2sc(N3CCN(C(=O)c4ccco4)CC3)nc12 returned NTMT1 inhibitor -8.4%, HTT promoter inh -23.0%, HTT-AS promoter -16.5%, FH mod 8.9% and GPR32 ag -9.2.
For Cc1nc2cccnc2n1C1CCN(C(=O)Nc2ccccc2)CC1 the results were NTMT1 inhibitor -13.4%, HTT promoter inh -17.0%, HTT-AS promoter -2.5%, FH mod -2.1% and GPR32 ag 1.0.
For Cc1ccc(S(=O)(=O)Nc2cc(C(F)(F)F)ccc2C(=O)Nc2nc(-c3ccccc3)cs2)cc1 the results were NTMT1 inhibitor inconclusive, USP2 K63 confirm 1.72µM* and Casp6 counter -15.3.
For COc1ccc(CNC(=O)CCc2cn(C)c3ccccc23)cc1 the results were NTMT1 inhibitor 11.9%, HTT promoter inh -2.8%, HTT-AS promoter -12.0%, FH mod -1.5% and GPR32 ag -20.9.
Screening CCn1c(CN2CCCCC2)nc2cc(NC(=O)COc3ccc(C(C)(C)C)cc3)ccc21 returned NTMT1 inhibitor 25.4%, HTT promoter inh inconclusive, HTT-AS promoter -31.5%, FH mod -23.5% and GPR32 ag 1.0.
CC(=O)N[C@@H](CC(C)C)C(=O)N[C@@H](CCC(=O)O)C(=O)N[C@@H](CCC(=O)O)C(=O)N[C@@H](CC(=O)O)C(=O)Nc1ccc2c(C(F)(F)F)cc(=O)oc2c1 was read as NTMT1 inhibitor -3.8%[57.5 µM], FH mod 8.6% and NNMT inh -8.7%.
Screening Cc1ncc(Cl)cc1NCc1ccc(C(=O)NC(CC2CCCC2)C(=O)NC2CC2)s1 (centres undefined) returned NTMT1 inhibitor inconclusive and FH mod -12.1%.
`Cc1ccc(NC(=O)c2cnc(N3CCCCC3)c3ccccc23)c(C)c1` gave NTMT1 inhibitor -14.1%, HTT promoter inh 1.2%, HTT-AS promoter -3.2%, FH mod -1.6% and GPR32 ag -2.6.
`Cc1ccc(S(=O)(=O)Nc2ncccc2C(=O)Nc2nc(-c3ccccc3)cs2)cc1` gave USP2 K63 confirm 3.43µM* and Casp6 counter -3.7.
Cc1ccc(-n2c(C)cc(-c3nnc4n3CCCCC4)c2C)cc1 was read as NTMT1 inhibitor 3.1%, HSD17B4 inh 7.0% and ALDH1A1 counter inconclusive.
Screening Cc1cc(NC(=O)c2cc(-c3ccc(Br)cc3)on2)nn1Cc1ccc(Cl)cc1 returned GPR32 ag -0.3.
`Cc1ccc(S(=O)(=O)Nc2ccc(Cl)cc2C(=O)Nc2nc(-c3ccccc3)cs2)cc1` gave NTMT1 inhibitor inconclusive, USP2 K63 confirm 1.22µM* and Casp6 counter 0.0.
Screening c1nc(N2CCNCC2)c2cc(-c3ccc4c(c3)OCO4)ccc2n1 returned NTMT1 inhibitor inconclusive and CLK4 inh 0.583µM*.
`COc1ccc(-c2cnc3ccc(NCc4ccc(S(N)(=O)=O)cc4)nn23)cc1OC` gave NTMT1 inhibitor inconclusive and FH mod -7.5%.
Screening CN=c1nc(-c2ccccc2)n(-c2ccccc2)s1 returned FH mod inconclusive, GPR32 ag -2.3 and NNMT inh 22.4µM*.
Screening C/C=C/c1ccc2oc(-c3ccc(O)c(OC)c3)c(C)c2c1 returned NTMT1 inhibitor 4.3%[57.5 µM], FH mod inconclusive and NNMT inh -8.9%.
Screening CCCn1c(COc2cccc(C)c2)nc2ccccc21 returned NTMT1 inhibitor 5.7%, HTT promoter inh 10.3%, HTT-AS promoter -2.8%, FH mod -10.5% and GPR32 ag -1.8.
`CC1(C)CCC2(C(=O)OC3OC(CO)C(O)C(O)C3O)CCC3(C)C(=CCC4C5(C)CCC(O)C(C)(C(=O)O)C5CCC43C)C2C1O` (centres undefined) gave NTMT1 inhibitor -2.8%[12.6 µM] and FH mod 2.0%[20.6 µM].
Screening CC(O)c1ccc(-c2ccc3ncnc(NCCc4cnc[nH]4)c3c2)o1 (centres undefined) returned NTMT1 inhibitor inconclusive and CLK4 inh 1.46µM*.
`O=C(Nc1ccc(F)c(F)c1)c1ccc(F)c(S(=O)(=O)N2CCC3(CC2)OCCO3)c1` gave NTMT1 inhibitor 13.4%, HTT promoter inh inconclusive, HTT-AS promoter -84.9%, FH mod -8.8% and GPR32 ag 24.1.
Cc1ccsc1CNc1ncnc2ccc(-c3c(C)noc3C)cc12 was read as NTMT1 inhibitor -1.5%.
CN(CC1CCCCC1)c1ncnc2ccc(-c3ccc4c(c3)OCO4)cc12 was read as CLK4 inh 0.0582µM*.

High-throughput results (PubChem)
